Among all 340,000 compounds or so, about 4,200 (1.2%) were called active.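 How the source made its calls: active means inhibition above the mean of all tested compounds plus 3 SD (cut at about 24% in these data); inactive means the rest.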 For the sample, actives were picked, then their nearest neighbours and some compounds at random.
These molecules were tested against Platelet-activating factor acetylhydrolase IB subunit alpha2 (Homo sapiens) (UniProt P68402) (assay: PAFAH1B2 enzyme inhibitors, primary screen, biochemical, fluorescence polarization, human (AID 492953;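 further: 0% = enzyme with DMSO and 100% = wells lacking PAFAH1B2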)). Conditions: recombinant PAFAH1B2, FP-rhodamine activity probe, at 3.39 µM, active compounds read high.
Sequence of Platelet-activating factor acetylhydrolase IB subunit alpha2 (Homo sapiens) (P68402 whole entry, looked up): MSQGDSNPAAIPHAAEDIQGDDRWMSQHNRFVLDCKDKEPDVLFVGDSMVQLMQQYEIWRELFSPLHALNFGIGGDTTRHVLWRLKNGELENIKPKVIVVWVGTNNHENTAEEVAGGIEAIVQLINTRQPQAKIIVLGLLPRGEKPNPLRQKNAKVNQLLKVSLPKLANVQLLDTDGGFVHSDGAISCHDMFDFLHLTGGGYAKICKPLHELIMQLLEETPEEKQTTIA

| SMILES | inhibition |
| --- | --- |
| Cc1c(C)c2c(OCC(=O)N[C@@H](C(=O)O)c3ccccc3)cc3c(c2oc1=O)CCC(C)(C)O3 | 38% (active) |
| O=C(CCS(=O)(=O)c1ccc(Br)cc1)NCCc1ccc(Cl)cc1 | 25.1% (active) |
| COc1ccc(C(CNC(=O)c2cc(S(=O)(=O)Nc3cccc(C)c3)ccc2C)N2CCCC2)cc1 (stereo not drawn) | 4.75% (inactive) |
| CC(=O)Oc1ccc2c(c1)C(=O)c1ccccc1C2=O | 7.25% (inactive) |
| Cc1ccc(C(=O)N/C(=C/c2ccc(-c3cccc([N+](=O)[O-])c3)o2)C(=O)NCCCN(C)C)cc1 | 1.95% (inactive) |
| Cc1ccc(COc2ccc(/C=N/NC(=O)CN3CCCCC3)cc2)cc1 | 25.1% (active) |
| CC(C)CNC(=O)C1CCCN(S(=O)(=O)c2ccc(-n3cnnn3)cc2)C1 (stereo not drawn) | 5.01% (inactive) |
| CC(C)Cn1c(N2CCN(C(=O)/C=C/c3ccccc3)CC2)nc2ccccc21 | 28.8% (active) |
| O=C(c1cccc(F)c1)N1CCC(O)(c2cccnc2)CC1 | 1.64% (inactive) |
| CCc1ccccc1NC(=O)Cc1cn(C)c2ccccc12 | 4.1% (inactive) |
| CC(=O)Nc1ccc(S(=O)(=O)Oc2ccc(Br)cc2C(=S)N2CCOCC2)cc1 | 0.45% (inactive) |
| O=C(COc1cccc2c1CCNC2=O)NC1CCCCC1 | -3.94% (inactive) |
| COc1ccc(C2(CNC(=O)Cc3ccc(OC)c(OC)c3)CCCC2)cc1 | -0.19% (inactive) |
| CCc1c(C)n([O-])c2c([n+]1=O)CCCCC2 | 7.72% (inactive) |
| Cc1cc(F)ccc1S(=O)(=O)Nc1ncnc2scc(-c3ccc(F)cc3)c12 | 36.1% (active) |
| Cc1ccc(CN(C)Cc2cc(=O)oc3cc(C)c(Cl)cc23)cc1 | 28.5% (active) |
| CCCS(=O)(=O)Nc1c(C(=O)O)[nH]c2ccccc12 | 1.36% (inactive) |
| COc1ccccc1C(=O)NCC(=O)OCC(=O)NNC(=O)c1ccc(Br)cc1 | 4.05% (inactive) |
| CCOC(=O)c1ccccc1N1C(=O)C2Sc3[nH]c(=O)sc3C(/C=C/c3ccccc3)C2C1=O (stereo not drawn) | 1.84% (inactive) |
| COc1ccc(C(=O)NNS(=O)(=O)c2ccc(C)cc2)cc1 | 6.56% (inactive) |

| SMILES | inhibition |
| --- | --- |
| COCCSc1nnc(NC(=O)c2cc(OC)c(OC)cc2[N+](=O)[O-])s1 | 4.45% (inactive) |
| CSCc1cc(N2CCOCC2)nc(SCc2ccc(Cl)cc2Cl)n1 | 10.7% (inactive) |
| COc1ccc(C(=O)NNC(=O)c2cc(C)[nH]n2)cc1 | 5.54% (inactive) |
| COC(=O)c1c(-c2ccc(C)cc2)csc1N | 2.65% (inactive) |
| O=C(O)CCSc1nnc(-c2ccccc2)n1-c1ccccc1 | 24.4% (active) |
| CCn1c(SCC(=O)Nc2nc(C)cs2)nnc1C(C)NC(=O)c1ccccc1 (stereo not drawn) | 8.33% (inactive) |
| COc1cc(C(=O)Nc2cc(C(F)(F)F)ccc2-n2cncn2)cc(OC)c1OC | -1.88% (inactive) |
| Cc1nn(-c2ccccc2)c(C)c1/C=N/NC(=O)CSc1nc2ccccc2c(=O)n1-c1ccccc1 | 2.37% (inactive) |
| CC1C(C)N(C(=O)CCl)c2ccccc2N1C(=O)CCl (stereo not drawn) | 2.69% (inactive) |
| O=C(NC(=O)c1ccc(Cl)c(Cl)c1)OC1CCS(=O)(=O)C1 (stereo not drawn) | -3.52% (inactive) |
| C=CC[C@@H](CC(=O)N[C@H](CO)Cc1ccccc1)C(=O)N[C@@H](COC(=O)[C@@H](CC=C)Cc1ccc(F)cc1)Cc1c[nH]c2ccccc12 | -1.64% (inactive) |
| CC(=O)c1c(C)[nH]c(C(=O)Nc2cc(S(=O)(=O)N(C)C)ccc2C)c1C | 2.08% (inactive) |
| CCCCNC(=O)CN1C(=O)NC(Cc2ccccc2)(Cc2ccccc2)C1=O | 2.58% (inactive) |
| O=C(O)CSc1nnc(-c2ccc3c(c2)OCO3)n1-c1ccccc1 | 0.01% (inactive) |
| O=C(CSc1nc(C2CC2)nc2ccccc12)Nc1ccc2c(c1)OCCO2 | 38% (active) |
| CN(C)c1nc(N)nc(CSc2nnnn2-c2cccc3ccccc23)n1 | 1.2% (inactive) |
| COc1cccc(CC(=O)OCC(=O)NCc2ccc3c(c2)OCO3)c1 | 8.95% (inactive) |
| COc1ccccc1CCNC(=O)C1CCN(C(=O)/C=C/c2ccccc2)CC1 | 10.8% (inactive) |
| O=C(c1ccc2c(c1)C(=O)N(Cc1ccncc1)C2=O)N1CCN(S(=O)(=O)c2ccc(OC(F)(F)F)cc2)CC1 | 5.75% (inactive) |
| COc1ccc(CNCCCNCc2ccc(OC)c(OC)c2)cc1OC | 2.53% (inactive) |

| SMILES | inhibition |
| --- | --- |
| O=C(NCc1cccc(Cl)c1)C1=CC=CN2CCS(=O)(=O)N=C12 | 6% (inactive) |
| CN(O)C(=S)c1ccccc1 | -1.16% (inactive) |
| CCCC1NC(=S)NC(C)=C1C(C)=O (stereo not drawn) | -9.47% (inactive) |
| O=C(NC1CCC(O)CC1)c1ccc(S(=O)(=O)NCc2ccco2)cc1 (stereo not drawn) | 4.89% (inactive) |
| O=C1/C(=C\c2ccc([N+](=O)[O-])cc2)CS(=O)(=O)C/C1=C/c1ccc([N+](=O)[O-])cc1 | -2.78% (inactive) |
| CCCCC(=O)NNC(=S)NC(=O)C(c1ccccc1)c1ccccc1 | 27.4% (active) |
| O=C(O)c1[nH]c2ccccc2c1C(c1cccc(O)c1)c1c(C(=O)O)[nH]c2ccccc12 | 94.6% (active) |
| CCOC(=O)CN/C=C(\C#N)c1ccc(F)cc1 | -0.66% (inactive) |
| CN1C(C)(C)CC(NC(=O)CCC(=O)NC2CC(C)(C)N(C)C(C)(C)C2)CC1(C)C | 2.28% (inactive) |
| Cc1ccc(S(=O)(=O)N2CCC(C(=O)N[C@@H](C)C(=O)NCc3ccco3)CC2)cc1 | 4.6% (inactive) |
| COc1ccc(CNC(=O)c2cc(=O)c3c(C)cc(C)cc3o2)cc1 | -0.18% (inactive) |
| O=C(CSc1nc(C2CC2)nc2ccccc12)Nc1cccc(O)c1 | -0.49% (inactive) |
| CCOC(=O)c1c(NC(=O)CSc2nnc(C)c(=O)[nH]2)sc2c1CCC2 | 66.8% (active) |
| Cc1cc2oc(=O)cc(CN3CCN(Cc4ccccc4)CC3)c2cc1C | -2.46% (inactive) |
| Nc1cccnc1Sc1ccccc1 | 4.02% (inactive) |
| CCOc1cc(/C=N/NC(=O)CN2CCCCC2)ccc1O | 1.96% (inactive) |
| CC1=C(C(=O)OCC2CCCCC2)C(c2ccc(F)cc2)NC(=O)N1 (stereo not drawn) | 9.14% (inactive) |
| CC(=O)c1cccc(NC(=O)N2CCCC2C(=O)NCCc2ccccc2)c1 (stereo not drawn) | 4.97% (inactive) |
